# From PubChem BioAssay AID651793 (National Center for Advancing Translational Sciences (NCATS), 2012)
# Inconclusive results are not listed. Entries that show only a call come without a potency. The source made the active and inactive calls. The call rests on the fitted dose curve; in most records, active means well fitted inhibition curve with a large enough effect; inconclusive means small, poorly fitted or top-dose-only effect; inactive means flat fitted curve, though single readings scatter.
# Assay: InCell qHTS Assay for Inhibitors of the mTORC1 Signaling Pathway in WT MEF Cells: Hit Validation
# Source text: The mammalian target of rapamycin (mTOR) is an intracellular serine/threonine kinase Aberrant regulation of mTOR signaling plays a causative role in a number of human diseases, including cancer, benign tumors such as lymphangioleiomyomatosis (LAM) and Tuberous Sclerosis Complex (TSC), and metabolic diseases such as diabetes and obesity. This project aims to identify inhibitors of ribosomal protein S6 (rpS6) phosphorylation. The phosphorylation of rpS6 is a key event downstream of mTOR activation. The assay uses a phospho-specific antibody of phospho-rpS6 to detect inhibitors of mTOR activation. […]
# For quantitative high throughput analysis of mTORC1 signaling, we developed a cell-based assay for immuno-fluorescence based detection of rpS6 phosphorylation on the Acumen Explorer that will be used a platform for the primary small molecule screen. […] The fluorescence emission from the Alexa-488 conjugated rpS6 phospho-235/236 antibody staining is selected using a […] band pass filter. Fluorescence emission from the PI stain is selected using a 575-640 nm band pass filter. The normalized phospho-S6 staining is calculated as the ratio of the integrated Alexa 488 intensity divided by the integrated PI intensity for the single concentration rapamycin control (7.5 nM) and DMSO columns. […]
row,SMILES,Potency
1,CCOc1ccc(NC(=O)c2cc3c(C)nn(-c4ccccc4)c3s2)cc1,17.9 µM (active)
2,Cn1cc(C2=C(c3cn(C4CCN(Cc5ccccn5)CC4)c4ccccc34)C(=O)NC2=O)c2ccccc21,inactive
